Results on 16 compounds are retold here after PubChem BioAssay.

The nature of assay [1]: Wnt pathway potentiators raising nuclear beta-catenin – imaging, WNT3A-conditioned medium, mouse C2C12, NPC library, primary screen (AID 1117326; in the data active = nuclear beta-catenin stimulation mostly above about 4.2%, no sharp cut-off; inactive = mostly below about 10%; also: reference of the scale not given here). Conditions: stronger effect = higher value.
The nature of assay [2]: stimulators of insulin release from INS-1E, primary screen, cell-based, 5 mM glucose, NPC library (AID 1117329;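 active = compound raises insulin release from rat beta cells at 5 mM glucose, no numeric limit stated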; also: reference of the scale not given here). As to conditions: rat INS-1E insulin secretion, at 10 µM, stronger effect = higher value.
Assay [3] in a line: growth inhibition of GSK3B-pretreated HCT116 cells – cell-based, CellTiter-Glo, 0.2 to 20 µM (AID 1117336;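 active = compounds lowering colon cancer cell viability after pretreatment blocking the GSK3B kinase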). As to conditions: HCT116 viability after GSK3B inhibitor, at 20 µM, stronger effect = higher value. (In general: In ATP-based viability assays light output follows the ATP content of the culture.)
A short description of assay [4]: inhibition of endothelial tube formation, primary screen, imaging, VEGF stimulated, CD31 staining, tube area, NPC library (AID 1117340;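 active = compound that reduces growth-factor-driven endothelial tube area in a mixed cell culture, no cutoff stated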). As to conditions: VEGF-stimulated ADSC/ECFC co-culture, at 10 µM, stronger effect = higher value.
Assay [5] can be described thus: GLP1 release stimulators, primary, NCI-H716, NPC library (AID 1117341;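 active = compound raises GLP1 secretion from the human gut endocrine cells, with no numeric limit stated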; also: reference of the scale not given here). As to conditions: NCI-H716 cells, at 10 µM, stronger effect = higher value.
Assay [6] can be described thus: HCT116 colon cancer cell growth inhibition, primary screen, CellTiter-Glo luminescence, NPC library (AID 1117342). Conditions: at 20 µM (top of the series).
Assay [7] can be described thus: reduced SW480 viability measured with CellTiter-Glo, NPC library, primary (AID 1117343;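 active = compounds that lower viability of the colon cancer cells in the luminescence readout, with no numeric limit stated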). As to conditions: CellTiter-Glo luminescence; at 20 µM (top of the series).
Assay [8] in a line: NPC library primary testing for decreased DLD-1 cell viability via CellTiter-Glo (AID 1117346;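 active = compounds that lower survival of DLD-1 colon cancer cells in the luminescence readout, no cutoff given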). Conditions: DLD-1 viability, CellTiter-Glo luminescence; at 20 µM (top of the series).

Molecules are shown by their SMILES. Active and inactive are the calls of the source.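 The calls were made as follows, unless noted: active = compounds that lower survival of HCT116 colon cancer cells in the luminescence readout, no numeric limit stated; inactive = the rest.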

As to `Cc1ncc(COP(=O)(O)O)c(C=O)c1O`, the nuclear beta-catenin stimulation was -1.1% (inactive) in assay [1] (at 10 µM) and -0.2% in assay [1] (stimulation, at 2 µM). The insulin secretion stimulation in assay [2] is -0.8% (inactive). In addition, the viability decrease in assay [3] is 9.5% (inactive). Also, in assay [4], the tube area decrease was -0.4% (inactive). Also, the GLP1 secretion stimulation in assay [5] is -1.1% (inactive). In addition, the inhibition of viability in assay [6] was 4.63% (inactive). In addition, the viability decrease (inhibition) was -1.4% (inactive) in assay [7] and 3.4% (inactive) in assay [8].

With `Nc1nc2ccccc2n1Cc1ccc(F)cc1`, the nuclear beta-catenin stimulation is 0.8% (inactive) in assay [1] (at 10 µM) and -2% in assay [1] (stimulation, at 2 µM). Moreover, in assay [2], the insulin secretion stimulation is 0.8% (inactive). Besides, the viability decrease in assay [3] is 56.4% (active). The tube area decrease in assay [4] is 15.1% (inactive). Also, the GLP1 secretion stimulation in assay [5] is -0.6% (inactive). Besides, the inhibition of viability in assay [6] is 74.9% (active). Besides, the viability decrease (inhibition) in assay [7] was 84% (active); in assay [8] it was 43% (inactive).

With `C[C@@H]1C[C@H]2[C@@H]3CCC4=CC(=O)C=C[C@]4(C)[C@@]3(F)[C@@H](O)C[C@]2(C)[C@@]1(O)C(=O)COC(=O)c1ccncc1`, the nuclear beta-catenin stimulation was 2.8% (inactive) in assay [1] (at 10 µM) and 2.8% in assay [1] (stimulation, at 2 µM). Further, the insulin secretion stimulation in assay [2] was -1% (inactive). Also, the viability decrease in assay [3] was -41.3% (inactive). The tube area decrease in assay [4] was -2.4% (inactive). The GLP1 secretion stimulation in assay [5] was -1.9% (inactive). For the same compound, in assay [6], the inhibition of viability was -4.43% (inactive). The viability decrease (inhibition) in assay [7] was 5.8% (inactive); in assay [8], -18.6% (inactive).

As for `Cc1cc(N)c2cc(NC(=O)Nc3ccc4nc(C)cc(N)c4c3)ccc2n1`, the nuclear beta-catenin stimulation was 2.4% (inactive) in assay [1] (at 10 µM) and -2.2% in assay [1] (stimulation, at 2 µM). Also, the insulin secretion stimulation in assay [2] was 8.1% (inactive). The viability decrease in assay [3] is 54.4% (active). Also, the tube area decrease in assay [4] was -0.3% (inactive). In assay [5], the GLP1 secretion stimulation was 32.3% (active). Also, in assay [6], the inhibition of viability is 64% (active). The viability decrease (inhibition) in assay [7] is 144% (active); in assay [8] it was 94.2% (active).

Regarding `O=C(c1ccco1)N1CCNCC1`, the nuclear beta-catenin stimulation is 4.5% (inactive) in assay [1] (at 10 µM) and -0.4% in assay [1] (stimulation, at 2 µM). Besides, in assay [2], the insulin secretion stimulation is 0.1% (inactive). Further, in assay [3], the viability decrease is -3.6% (inactive). Moreover, in assay [4], the tube area decrease is -16.6% (inactive). For the same compound, in assay [5], the GLP1 secretion stimulation is -0.5% (inactive). Moreover, in assay [6], the inhibition of viability is -8.9% (inactive). The viability decrease (inhibition) in assay [7] is -21.1% (inactive); in assay [8] it was 5.4% (inactive).

Take `CC(=O)CC/C=C(\C)CC/C=C(\C)CC/C=C(\C)CCC=C(C)C`: the nuclear beta-catenin stimulation was 2.6% (inactive) in assay [1] (at 10 µM) and 1.2% in assay [1] (stimulation, at 2 µM). Further, the insulin secretion stimulation in assay [2] was -2.1% (inactive). Besides, the viability decrease in assay [3] is -2.15% (inactive). Moreover, the tube area decrease in assay [4] is 19.6% (inactive). In addition, the GLP1 secretion stimulation in assay [5] was -1.7% (inactive). Besides, in assay [6], the inhibition of viability is -35.4% (inactive). Besides, the viability decrease (inhibition) is 34.2% (active) in assay [7] and 0.15% (inactive) in assay [8].

Take `CN(C)CCOC(c1ccccc1)c1ccc(Br)cc1` (centres undefined): the nuclear beta-catenin stimulation in assay [1] (at 10 µM) was 4.6% (inactive); in assay [1] (stimulation, at 2 µM) it was 5.4%. In addition, in assay [2], the insulin secretion stimulation was 95% (active). Further, the viability decrease in assay [3] was -92.2% (inactive). Moreover, the tube area decrease in assay [4] was -4.6% (inactive). Moreover, the GLP1 secretion stimulation in assay [5] was 12.6% (inactive). For the same compound, the inhibition of viability in assay [6] is 29.9% (inactive). The figures for the viability decrease (inhibition) in assay [7] and in assay [8] were 55.5% (active) and 5.7% (inactive), respectively.

Consider `Cc1cccc(N(C)C(=S)Oc2ccc3c(c2)CCC3)c1`, for which the nuclear beta-catenin stimulation in assay [1] (at 10 µM) is 0% (inactive); in assay [1] (stimulation, at 2 µM) it was -1.8%. Also, the insulin secretion stimulation in assay [2] is 3.9% (inactive). Moreover, the viability decrease in assay [3] was 33.9% (inactive). In addition, the tube area decrease in assay [4] was -13.8% (inactive). Further, the GLP1 secretion stimulation in assay [5] was -4.7% (inactive). Also, in assay [6], the inhibition of viability was 55.5% (active). In addition, the viability decrease (inhibition) in assay [7] was 42.6% (inactive); in assay [8], 55.5% (active).

On to `CCOC(=O)c1cccnc1`, for which the nuclear beta-catenin stimulation was 0.1% (inactive) in assay [1] (at 10 µM) and 0.3% in assay [1] (stimulation, at 2 µM). For the same compound, the insulin secretion stimulation in assay [2] was -2.3% (inactive). The viability decrease in assay [3] was -2.55% (inactive). Besides, in assay [4], the tube area decrease is -7.8% (inactive). In addition, in assay [5], the GLP1 secretion stimulation was 1.1% (inactive). In addition, the inhibition of viability in assay [6] is -17.8% (inactive). Further, the viability decrease (inhibition) in assay [7] is 58.1% (active); in assay [8], -9.05% (inactive).

In the case of `Cc1nc(C2CCCCC2)c(-c2ccc(S(N)(=O)=O)c(F)c2)o1`, the nuclear beta-catenin stimulation is 2.5% (inactive) in assay [1] (at 10 µM) and 4.1% in assay [1] (stimulation, at 2 µM). In assay [2], the insulin secretion stimulation was 1.4% (inactive). Besides, the viability decrease in assay [3] was 21% (inactive). For the same compound, the tube area decrease in assay [4] is 24% (inactive). In addition, the GLP1 secretion stimulation in assay [5] was 1.8% (inactive). Moreover, the inhibition of viability in assay [6] is -0.63% (inactive). The values for the viability decrease (inhibition) in assay [7] and in assay [8] were 6.3% (inactive) and 3.1% (inactive), respectively.

On to `Nc1c(NC/C=C\COc2cc(CN3CCCCC3)ccn2)c(=O)c1=O`, for which the nuclear beta-catenin stimulation in assay [1] (at 10 µM) is 0.1% (inactive); in assay [1] (stimulation, at 2 µM), -1.1%. Further, the insulin secretion stimulation in assay [2] was 0.1% (inactive). For the same compound, the viability decrease in assay [3] was 2.9% (inactive). For the same compound, the tube area decrease in assay [4] is 1% (inactive). In addition, the GLP1 secretion stimulation in assay [5] is 4% (inactive). Also, the inhibition of viability in assay [6] was 8.6% (inactive). Further, the viability decrease (inhibition) in assay [7] was -4.4% (inactive); in assay [8], -5% (inactive).

For `Nc1ncnc(Nc2ccccc2)n1`, the nuclear beta-catenin stimulation in assay [1] (at 10 µM) is 0.5% (inactive); in assay [1] (stimulation, at 2 µM), 0.6%. For the same compound, the insulin secretion stimulation in assay [2] was -1.2% (inactive). In addition, the viability decrease in assay [3] is 3.65% (inactive). Besides, the tube area decrease in assay [4] was -16% (inactive). Besides, the GLP1 secretion stimulation in assay [5] was -0.9% (inactive). For the same compound, the inhibition of viability in assay [6] was 2.7% (inactive). Further, the viability decrease (inhibition) in assay [7] was 51.8% (active); in assay [8], 19.1% (inactive).

For the compound `c1ccc(C(O[C@H]2CCCN(CCc3ccc4c(c3)OCO4)C2)c2ccccc2)cc1`, the nuclear beta-catenin stimulation was 0.9% (inactive) in assay [1] (at 10 µM) and 1.5% in assay [1] (stimulation, at 2 µM). Also, in assay [2], the insulin secretion stimulation was 5.45% (inactive). Moreover, the viability decrease in assay [3] is 100% (active). Further, in assay [4], the tube area decrease is -6.8% (inactive). Besides, the GLP1 secretion stimulation in assay [5] is 0.6% (inactive). Besides, the inhibition of viability in assay [6] is 96.3% (active). Further, the viability decrease (inhibition) in assay [7] is 101% (active); in assay [8] it was 90.1% (active).

As for `COc1cc(OC)nc(O[C@H](C(=O)O)C(OC)(c2ccccc2)c2ccccc2)n1`, the nuclear beta-catenin stimulation in assay [1] (at 10 µM) was 2.7% (inactive); in assay [1] (stimulation, at 2 µM), -0.4%. For the same compound, in assay [2], the insulin secretion stimulation was 1% (inactive). The viability decrease in assay [3] is 1.1% (inactive). The tube area decrease in assay [4] was -16.9% (inactive). For the same compound, the GLP1 secretion stimulation in assay [5] is 3.3% (inactive). Also, the inhibition of viability in assay [6] is 1.2% (inactive). Besides, the viability decrease (inhibition) in assay [7] was 6.1% (inactive); in assay [8], 2.4% (inactive).

In the case of `O=C1CC2(CCCC2)CC(=O)N1`, the nuclear beta-catenin stimulation in assay [1] (at 10 µM) was -0.8% (inactive); in assay [1] (stimulation, at 2 µM), -1.2%. Moreover, the insulin secretion stimulation in assay [2] is 0.4% (inactive). The viability decrease in assay [3] is -4% (inactive). The tube area decrease in assay [4] was -10.3% (inactive). Besides, the GLP1 secretion stimulation in assay [5] was -1.6% (inactive). Besides, the inhibition of viability in assay [6] is 7.1% (inactive). Besides, the viability decrease (inhibition) in assay [7] was 2.5% (inactive); in assay [8] it was -2.4% (inactive).

For `C=CCOc1cc(Cl)ccc1C(=O)NCCN(CC)CC`, the nuclear beta-catenin stimulation in assay [1] (at 10 µM) was -0.4% (inactive); in assay [1] (stimulation, at 2 µM), 0.3%. Moreover, the insulin secretion stimulation in assay [2] was 16.7% (inactive). Further, the viability decrease in assay [3] is 11% (inactive). Besides, the tube area decrease in assay [4] is -13% (inactive). Further, the GLP1 secretion stimulation in assay [5] was 9.1% (inactive). Besides, the inhibition of viability in assay [6] is 30% (inactive). Further, the viability decrease (inhibition) in assay [7] is 32.4% (inactive); in assay [8], -3.9% (inactive).
